# ± gives the standard deviation.
# System: MILI (PIWIL2) piRISC loaded with L1MC piRNA (26 nt)
# Test: pre-steady-state target cleavage rate (min^-1); guide: L1MC piRNA 5'p-UAACUAAAUACUAUGCAAGCUGUAGG; higher = faster piRNA-guided slicing of the target
# Conditions: auxiliary factor: 500 nM mouse GTSF1
# Outline: (§1)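 The pre-steady-state cleavage rate came from a burst-and-steady-state fit to pooled data from three Cleave-'n-Seq trials, in which uncleaved targets were sequenced and normalised to depth and to weakly complementary targets. Each reaction held 0.1 nM transcribed, DNA-blocked target RNA library and 1 nM active affinity-purified piRISC carrying one synthetic guide, with or without 500 nM GTSF1 partner protein, in HEPES–potassium acetate buffer at 33 °C for 0–8 or 0–960 min. k3 was capped at 0.0001 min^-1.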
row,Sequence,pre-steady-state target cleavage rate
1,UCCUGGAUCAGCUUGCAUACUAUUUACUUA,0.0867 ± 0.02
2,UCCUCCUACAGCUUGCUUAGUAUUUACAAA,0.0922 ± 0.021
3,UCCUGGAUCUCCUUGCAUAGUAUUUAGAAA,0.192 ± 0.031
4,UCCUGGUACAGCUUGCAAAGUAUUUAGAAA,0.0181 ± 0.0094
5,UCCUGGAACAGCUUGCAUAGUAAUUUGUUA,0.0687 ± 0.013
6,UCCUGCUACAGCAUGCAUACUAUUUAGUUA,0.148 ± 0.028

# System: EfPiwi piRISC loaded with L1MC piRNA (26 nt)
# Test: pre-steady-state target cleavage rate (min^-1); auxiliary factor: 500 nM Ephydatia muelleri Gtsf1; guide: L1MC piRNA 5'p-UAACUAAAUACUAUGCAAGCUGUAGG; MIWI and MILI are mouse PIWI proteins and EfPiwi is from a freshwater sponge; tags in brackets are library labels; higher = faster piRNA-guided slicing of the target
# Conditions: not given
# Outline: as §1
row,Sequence,pre-steady-state target cleavage rate
1,UCCUGCAUCAGCUUGCAUAGUAUUUAGUUA,0.0591 ± 0.011
2,UCCUCCUUCAGCUUGCAUACUAUUUAGUUA,0.00784 ± 0.0025
3,UCCUGGUAACAGCUUGCAUAGUAUUUAGUUA,0.0495 ± 0.011
4,UCCUGGAUGUCGAACGUAUCUAUUUUCUUA,< 0.0001
5,UCCUGGAUGAGCUUCCAUAGUAUUUAGUUA,0.00346 ± 0.0018
6,UCCUGGAACAGCUUGCAUAGUAUUUAGUUU [g2:g23:cont:t1U],0.0156 ± 0.0055
7,UCCUGGAUCAGCUUGCAUACUAUUUACUUA,0.00362 ± 0.0032
8,UCCUCCUACAGCUUGCUUAGUAUUUACAAA,0.00329 ± 0.003
9,UCCUGGAACAGCUUGCAUAGUAUUUACUUA,0.00514 ± 0.0038
10,UCCUGGAACAGCUUGCUUAGUAUUUAGAUA,0.00448 ± 0.0027
11,UCCUGCUACAGACUUGCAUAGUAUUUAGUUA,0.00603 ± 0.0024
12,UCCUCCACAGCUUGCAUAGUAUUUAGUUA,0.0564 ± 0.018
13,UCCUGCUACAGCUUCCAUAGUAUUUAGAAA,0.00349 ± 0.0019
14,UCCUGGAUGUCGAACGUUAGAUUUAGUUA,< 0.0001
15,UCCUGGAUCUCCUUGCAUAGUAUUUAGAAA,0.00628 ± 0.0051
16,UCCUGGAUGUCGUUCCAUAGUAAUUAGUUA,< 0.0001
17,UCCUGGAACAGCUUGCAUAGUAUUAUGAAA,0.00336 ± 0.0021
18,UCCUGGAUGUCGAACGACAGUAUUUAGUUA,< 0.0001
19,UCCUGCAACAGCUUGCAUAGUAUUAAGUUA,0.00881 ± 0.0022
20,UCCUGGUACAGCUUGGAUAGUAAUUAGUUA,0.00316 ± 0.0025

row,Sequence,pre-steady-state target cleavage rate
1,UCCUCCUACAGCUUCCAUAGUAUUUACAAA,0.00265 ± 0.0026
2,UCCUGGAUGUGGUUGCAUAGUAAUUAGUUA,0.00754 ± 0.0039
3,UCCUGCUUGAGCUUGCAUAGUAUUUAGAAA,0.00479 ± 0.0016
4,UCCUCCUACAGCAUGCAAAGUAUUUAGUUA,0.0492 ± 0.017
5,UCCUGGAUGUCGAUGCAAAGUAUUUUGUUA,< 0.0001
6,UCCUGGUACAGCUUGCAUAGUAUAUUCAAA,0.00341 ± 0.0028
7,UCCUGGUACAGCUUGCAUAGUAUAAAGUAA,0.00243 ± 0.0022
8,UCCUGGAUGAGCUAGCAUAGUAUUUAGUAA,0.00419 ± 0.0024
9,UCCUGCUACAGCUUGCAUAGUAUGUAGUUA,0.00311 ± 0.0014
10,UCCUGGUACAGCUUGCAAAGUAUUUAGAAA,0.00656 ± 0.0038
11,UCCUGGAUGUCGAACGUAUCUAGUUUAGUUA,< 0.0001
12,UCCUGGAUGUCGAACGUAUCUAUUAUCUUA,< 0.0001
13,UCCUGGAUGUCCUUGCAUAUUAUUUAGUUA,0.00283 ± 0.0025
14,UCCUGGAACAGCUUGCAUAGUAAUUUGUUA,0.0032 ± 0.002
15,UCCUGCUACAGCAUGCAUACUAUUUAGUUA,0.00525 ± 0.0021
16,UCCUGGAUGAGCAAGCAUAGUAUUUAGUUA,0.0118 ± 0.0048
17,UCCUGGAUGUCGAACCAUAGAUAUUAGUUA,< 0.0001
18,UCCUGGUACAGCUUCGAUAGUAUUUACAAA,0.00595 ± 0.0049
19,UCCUGGUACAGCUUGCGAUAGUAUUUAGUUA,0.00543 ± 0.0019
20,UCCUGGAUGAGUUGCAUAGUAUUUAGUUA,0.00429 ± 0.002

# From the supplement of paper PMC10338343
